# Screens (PubChem BioAssay)
# Hits are enriched below; roughly 7% of the tested compounds scored in any of these assays.
# ADAM17 inh: inhibitors of human ADAM17 | P78536 | recombinant ADAM17, EDANS/DABCYL FRET peptide cleavage | inhibition, % at 6.95 µM | hit rate 0.83% among 370,000 | AID 720648;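 active = inhibition above the mean of compounds lying between control limits plus 3 SD, set per campaign, cut at about 8.5% in these data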;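 also: 0% = DMSO-only wells as the low control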
# GRIN3A LBD mod: modulates the human NR3A ligand-binding domain | NR3A LBD differential scanning fluorimetry, Tm shift; 0% = protein alone, 100% = glycine-bound protein | Tm shift relative to glycine control, % at 25 µM | hit rate 2.5% among 340,000;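 active = melting temperature shift of at least 10% of the positive control shift, at one fixed dose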
# ADAM10 inh: inhibits human ADAM10 | O14672 | recombinant ADAM10, EDANS/DABCYL FRET peptide cleavage, 3 h | inhibition, % at 7 µM | hit rate 0.62% among 370,000 | AID 720582;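 active = inhibition above a per-campaign cutoff equal to the mean of compounds falling between control-based bounds plus 3 SD, cut at about 20% in these data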;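 also: 0% = DMSO wells while the 100% control is not disclosed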
# AHR activator: human AHR activation | hit rate 2.5% among 320,000 | AHR-responsive luciferase reporter cells, luminescence | activation, % at 5 µM; in the data active = activation above about 47%;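 also: 0% = vehicle wells and 100% = reference agonist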
# proKLK7 act: proKLK7 (human) activation, primary screen | P49862 | purified proKLK7, EDANS-DABCYL substrate fluorescence; 100% is mature enzyme control, 0% vehicle | activation, % at 7 µM | hit rate 0.9% among 370,000;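 active = activation above the mean of all tested compounds plus 3 SD, computed per campaign excluding outliers beyond control limits, cut at about 13% in these data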
# Target sequence (P49862 whole entry, looked up): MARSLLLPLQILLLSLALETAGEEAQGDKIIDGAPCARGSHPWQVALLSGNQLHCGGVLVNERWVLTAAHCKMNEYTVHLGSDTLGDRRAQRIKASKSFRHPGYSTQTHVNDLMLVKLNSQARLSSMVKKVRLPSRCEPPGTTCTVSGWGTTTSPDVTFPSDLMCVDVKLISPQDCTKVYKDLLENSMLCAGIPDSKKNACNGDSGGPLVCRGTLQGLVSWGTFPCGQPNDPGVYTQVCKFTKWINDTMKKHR
# rCAG binder: binds r(CAG) RNA repeats. r(CAG) RNA repeat, TO-PRO-1 dye displacement fluorescence. inhibition, % at 3 µM. hit rate 1.3% among 370,000. AID 651821;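 active = inhibition above the plate cutoff, the mean of all test compounds on that plate plus 3 SD, cut at about 35% in these data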;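 also: 0% = DMSO alone and 100% = 100 µM mitoxantrone as full dye displacement; higher means more dye released from RNA so lower well fluorescence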
# Starred values were filed as active, the others as inactive; i = inactive; . = no result given.
SMILES,ADAM17 inh,GRIN3A LBD mod,ADAM10 inh,AHR activator,proKLK7 act,rCAG binder
O=c1cc(CSc2nnc(Nc3ccccc3)s2)nc2sccn12,-6,0,-13,57*,1,2
O=C(Nc1ncc2c(n1)-c1ccccc1CC2)c1cccs1,-9,0,-23,63*,1,-5
COc1ccc(O)c(/C=N/NC(=S)NCCc2ccccc2)c1,-77,36*,-208,13,-45,15
COc1cc(NCCC(=O)c2cccs2)c(OC)cc1Cl,-2,2,0,51*,0,-5
O=C(NNc1nc(-c2ccc(Cl)cc2)cs1)c1ccco1,5,-5,12,43,0,16
c1ccc(-c2nc(NCCCn3ccnc3)c3oc4ccccc4c3n2)cc1,4,-17,7,82*,1,4
CCOC(=O)c1c(NC(=O)c2ccc(Cl)cc2)csc1C,4,18*,4,6,0,3
c1ccc2c(c1)[nH]c1c(N3CCC4(CC3)OCCO4)ncnc12,.,-1,.,66*,.,.
COC(=O)[C@]12C[C@H](CC(=O)NCCc3ccccc3OC)C(=O)N(CCC3=CCCCC3)C1=C[C@H](C(C)C)O[C@@H]2C1CC1,2,.,5,.,1,2
COc1ccc(N2CCN(S(=O)(=O)CCNC(=O)C3CC3)CC2)cc1,-5,13*,-3,1,0,-3
CC(C)NC(=O)c1cc(-n2cnnc2)ccc1Cl,-3,11*,-7,1,0,2
Cc1cccnc1Nc1nc(-c2ccccn2)cs1,-7,-7,0,-6,0,0
C#CCN(Cc1cccc(F)c1)C(=O)c1nnc2c3cc(F)ccc3n(S(=O)(=O)c3ccc(OC)cc3)c2n1,4,.,-4,.,0,8
COC(=O)[C@]12C[C@H](CC(=O)NCc3cccc(C(F)(F)F)c3)C(=O)N(Cc3cccc4ccccc34)C1=C[C@H](C(C)(C)C)O[C@@H]2C,6,.,15,.,-1,2
CCCC(=O)Nc1nc2ccc(NC(=O)c3ccccc3F)cc2s1,4,6,8,62*,0,10
COC(=O)[C@]12C[C@H](CC(=O)NCCCCc3ccccc3)C(=O)N(Cc3ccco3)C1=C[C@H](C1CCCC1)O[C@@H]2C,1,.,16,.,0,3
Cc1nnc(SCCC(=O)Nc2nc(-c3ccccc3)ns2)s1,2,2,15,67*,0,18
CSc1ccccc1OCc1cc(C(=O)N(Cc2nccn2C)C(C)C)no1,1,-2,3,3,0,-4
CC(C)CN1C(=O)C[C@@]2(C(=O)N(C)c3ccc(NC(=O)c4cc(F)ccc4F)cc32)C1c1ccccc1 (stereo partly drawn),-2,.,2,.,0,-3
CCN1CCN(Cc2ccc(NC(=O)c3cccc(-c4ccc5nc(NC(=O)C6CC6)sc5n4)c3)cc2C(F)(F)F)CC1,-1,.,-22,.,-8,22
Cc1cccc(OC(=O)c2ccc3c(=O)n4c(nc3c2)CCC4)c1,0,.,-3,.,0,0
COc1ccccc1C(=O)NC(=S)Nc1ccccc1N1CCCC1,3,.,0,53*,-1,8
Cc1ccc(S(=O)(=O)N(C)CC(=O)Nc2nc3ccccc3s2)cc1,0,-11,4,8,0,2
CCCNC(=O)C1(C)CCCN(Cc2ccccc2C#N)C1 (stereo not drawn),-3,.,0,.,0,0
Cc1ccccc1Oc1cc(NC(=O)CCCn2nc(C)c([N+](=O)[O-])c2C)cc([N+](=O)[O-])c1,8,2,19,-3,0,8
SMILES,ADAM17 inh,GRIN3A LBD mod,ADAM10 inh,AHR activator,proKLK7 act,rCAG binder
O=C(Nc1nc2c(s1)CCCC2)c1cc(-c2ccc3c(c2)OCO3)nc2ccccc12,.,.,.,57*,.,.
Oc1c(Br)cc(Br)cc1/C=N/Nc1ccc(Cl)nn1,-2,-3,-5,25,0,1
O=C(NC1CCN(Cc2ccccc2)CC1)c1ccc(Cn2c(=S)[nH]c3ccc(N4CCOCC4)cc3c2=O)cc1,-27,-4,-57,32,-7,-1
O=C(O)/C=C/c1ccc([N+](=O)[O-])o1,-3,-1,-9,-3,1,2
CCCCN(C(=O)COC(=O)COc1c(C)cc(C)cc1C)c1c(N)n(CCC)c(=O)[nH]c1=O,-1,32*,1,0,0,-4
CCOC(=O)c1c(C)n(CCOc2ccccc2)c2ccc(O)cc12,-8,1,-1,51*,0,12
Cc1cnc(NC(=O)c2cc3c(C)nn(-c4ccccc4)c3s2)s1,-11,-2,-32,61*,-1,7
COC(=O)[C@]12C[C@H](CC(=O)N3CCOCC3)C(=O)N(Cc3ccc(Cl)cc3Cl)C1=C[C@H](C(C)(C)C)O[C@@H]2C,2,.,5,.,0,3
C=CCNC(=O)c1onc(CSc2cccc(C)c2)c1C(=O)O,-4,13*,7,1,0,10
O=C(CC1SC(=NCCc2ccccc2)N(/N=C/c2cccs2)C1=O)Nc1ccc(Cl)cc1 (stereo not drawn),-1,21*,-1,3,-1,8
CNc1ccccc(-c2ccc3ccccc3n2)c1=O,-8,-6,-21,50*,-1,8
CNC(=O)OCc1cccc(COC(=O)NC)n1,-2,2,-5,0,-1,1
COc1ccc2oc(=O)c(/C(C)=N/Nc3ccccc3)cc2c1,-8,1,-32,61*,-9,5
O=[N+]([O-])c1ccc(Cl)c(/C=N/N2CCN(c3ccccc3)CC2)c1,-4,-6,-6,58*,0,-3
COc1ccccc1NS(=O)(=O)c1cc(NC(=O)CCc2nc3ccccc3c(=O)[nH]2)ccc1C,1,-1,-3,7,0,10
NS(=O)(=O)c1ccc(CCNC(=O)C2CCC(CNS(=O)(=O)c3ccc(Br)s3)CC2)cc1 (stereo not drawn),1,13*,-4,2,1,10
O=C(CN1c2ccccc2Sc2ccccc21)NNC(=O)Nc1ccc(Cl)cc1,1,39*,-7,3,0,21
CCN(/C=N/c1sc2c(c1C#N)CCCCC2)CC,1,1,0,57*,-1,-5
CCOC(=O)c1cc(C#N)c(Oc2ccccc2)nc1-c1ccccc1,6,13*,10,13,0,-2
Oc1ccc(-c2nc(-c3ccc(F)cc3)c(-c3ccncc3)[nH]2)cc1,-19,-5,-47,5,0,2
CC(=O)Nc1nc(-c2ccc(Cl)cc2)ns1,1,-6,7,84*,1,7
COc1ccc(Nc2ccccc2C(=O)O)cc1,-2,0,-1,3,0,-2
Cn1cnc(C(=O)NCc2ccc(CNC(=O)OC(C)(C)C)cc2)c1C(=O)NCc1ccc(CNC(=O)OC(C)(C)C)cc1,11*,-5,21*,-1,-1,2
